Activity calls are given as the source filed them. The calls were made as follows: active = hit-call score of the fitted dose curve at least 0.9, where 1 is the maximum; inactive = score below 0.9.

Read-out in assay [1]: urokinase plasminogen activator (uPA), PLAU (gene 5328)
In words: BSK_KF3CT_uPA: BioMAP Diversity Plus: KF3CT Assay for urokinase plasminogen activator (uPA) Biomarker Activity (AID 2283075). Particulars: primary human keratinocytes with fibroblasts; actives raise or lower the signal. A digest of the protocol: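 Values derive from bidirectional fitting against DMSO controls. Keratinocyte/foreskin fibroblast co-cultures received chemical; 24 h later uPA was detected by ELISA, with SRB total-protein staining in parallel wells for overt cytotoxicity.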

Read-out in assay [2]: CD40, CD40 (gene 958)
Kind of assay: BSK_LPS_CD40: BioMAP Diversity Plus: LPS Assay for CD40 Biomarker Activity (AID 2283076). The settings on record: primary human HUVEC with PBMC; actives raise or lower the signal. A digest of the protocol:
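HUVEC plus PBMC co-culture stimulated with LPS; CD40 quantified by ELISA 24 h after compound dosing. Fitting was bidirectional relative to DMSO. SRB staining of parallel cultures flagged overt cytotoxicity.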

Read-out in assay [3]: E-selectin (Homo sapiens) (UniProt P16581)
Kind of assay: BSK_LPS_Eselectin: BioMAP Diversity Plus: LPS Assay for Eselectin Biomarker Activity (AID 2283077). The settings on record: primary human HUVEC with PBMC; actives raise or lower the signal. The procedure, abridged:
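Human umbilical vein endothelial cells co-cultured with PBMC under LPS stimulation; cell-surface E-selectin measured by ELISA 24 h after dosing. Change in either direction versus DMSO, with SRB total-protein staining in parallel cultures for cytotoxicity.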

Assay [4] in a line: BSK_LPS_SRB: Viability Assessment in the BioMAP Diversity Plus: LPS Assay (AID 2283079).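 Also: total protein by sulforhodamine B absorbance as a cytotoxicity measure; measured one day after compound addition; fitted in both directions against DMSO so loss or gain of signal counts.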 The settings on record: primary human HUVEC with PBMC. The procedure, abridged:
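Co-culture of human umbilical vein endothelial cells and PBMC, read 24 h after dosing. Total protein by 0.1% SRB staining after 10% TCA fixation, absorbance at 560 nm; bidirectional fit against DMSO.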

Read-out in assay [5]: Interleukin-1 alpha (IL1a), IL1A (gene 3552)
In words: BSK_LPS_IL1a: BioMAP Diversity Plus: LPS Assay for Interleukin-1 alpha (IL1a) Biomarker Activity (AID 2283080). The settings on record: primary human HUVEC with PBMC; actives raise or lower the signal. The procedure, abridged: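 Human umbilical vein endothelial cells co-cultured with PBMC and stimulated with LPS; IL-1a measured by ELISA 24 h after dosing. Bidirectional fitting against DMSO; cytotoxicity checked by SRB staining in parallel cultures.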

Read-out in assay [6]: Monocyte Chemoattractant Protein-1 (MCP1), CCL2 (gene 6347)
Kind of assay: BSK_LPS_MCP1: BioMAP Diversity Plus: LPS Assay for Monocyte Chemoattractant Protein-1 (MCP1) Biomarker Activity (AID 2283081).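 As to AC50: secreted MCP-1 protein quantified by ELISA in culture supernatant.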 The settings on record: primary human HUVEC with PBMC; actives raise or lower the signal. A digest of the protocol:
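Human umbilical vein endothelial cells co-cultured with PBMC, LPS-stimulated; secreted MCP-1 measured by ELISA 24 h after compound addition. Bidirectional curve fitting against DMSO baseline; SRB total-protein staining in parallel cultures for cytotoxicity.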

Assay [7] can be described thus: BSK_LPS_PGE2: BioMAP Diversity Plus: LPS Assay for Prostaglandin E2 (PGE2) Biomarker Activity (AID 2283082).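 As to AC50: secreted prostaglandin E2 measured by ELISA in LPS-stimulated co-culture.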 Particulars: primary human HUVEC with PBMC; actives raise or lower the signal. A digest of the protocol: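 ELISA read-out of PGE2 from human umbilical vein endothelial cells co-cultured with peripheral blood mononuclear cells under LPS, 24 h post-dose. Gain or loss of signal scored relative to DMSO baseline.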

Read-out in assay [8]: Macrophage colony-stimulating factor (MCSF), CSF1 (gene 1435)
Kind of assay: BSK_LPS_MCSF: BioMAP Diversity Plus: LPS Assay for Macrophage colony-stimulating factor (MCSF) Biomarker Activity (AID 2283083). The settings on record: primary human HUVEC with PBMC; actives raise or lower the signal. A digest of the protocol:
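HUVEC–PBMC co-culture, M-CSF measured by ELISA 24 h after chemical dosing. Fitted in both directions relative to DMSO as negative control; overt cytotoxicity assessed by SRB total-protein staining in parallel cultures.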

Read-out in assay [9]: Tumor necrosis factor (Homo sapiens) (UniProt P01375)
Kind of assay: BSK_LPS_TNFa: BioMAP Diversity Plus: LPS Assay for Tumour Necrosis Factor alpha (TNFa) Biomarker Activity (AID 2283085). Particulars: primary human HUVEC with PBMC; actives raise or lower the signal. A digest of the protocol: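 HUVEC/PBMC co-culture, LPS-stimulated; 24 h post-dose; TNFa by ELISA; gain or loss of signal fitted bidirectionally vs DMSO baseline.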

Read-out in assay [10]: Vascular cell adhesion molecule 1 (VCAM1), VCAM1 (gene 7412)
Kind of assay: BSK_LPS_VCAM1: BioMAP Diversity Plus: LPS Assay for Vascular cell adhesion molecule 1 (VCAM1) Biomarker Activity (AID 2283086). The settings on record: primary human HUVEC with PBMC; actives raise or lower the signal. A digest of the protocol:
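ELISA read-out of VCAM-1 at 24 h post-dosing in an LPS-driven HUVEC/PBMC primary human co-culture; gain or loss of signal fitted bidirectionally against DMSO baseline. Cytotoxicity tracked in parallel cultures by SRB total-protein staining.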

Read-out in the next assay: CD38, CD38 (gene 952)
Kind of assay: BSK_SAg_CD38: BioMAP Diversity Plus: SAg Assay for CD38 Biomarker Activity (AID 2283087). The settings on record: primary human HUVEC with PBMC; actives raise or lower the signal. The procedure, abridged: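 Measures CD38 on a human endothelial/PBMC co-culture driven by SEB and TSST-1, 24 h after compound exposure, using ELISA with fluorescence detection; DMSO defines baseline for bidirectional curve fitting.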

Read-out in assay [11]: CD40, CD40 (gene 958)
In words: BSK_SAg_CD40: BioMAP Diversity Plus: SAg Assay for CD40 Biomarker Activity (AID 2283088). The settings on record: primary human HUVEC with PBMC; actives raise or lower the signal. A digest of the protocol: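 HUVEC plus PBMC co-culture, superantigen-activated, with CD40 read by ELISA 24 h after dosing. Curves fitted in both directions against DMSO. Overt cytotoxicity checked by parallel SRB total-protein staining.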

Read-out in another assay: CD69, CD69 (gene 969)
Kind of assay: BSK_SAg_CD69: BioMAP Diversity Plus: SAg Assay for CD69 Biomarker Activity (AID 2283089).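 As to AC50: cell surface CD69 protein quantified by ELISA with fluorescence detection.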 Particulars: primary human HUVEC with PBMC; actives raise or lower the signal. The procedure, abridged: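 Values derive from bidirectional fitting relative to DMSO vehicle. Cells: umbilical vein endothelium plus peripheral blood mononuclear cells, treated 24 h before fluorescent ELISA for CD69.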

Read-out in assay [12]: Monocyte Chemoattractant Protein-1 (MCP1), CCL2 (gene 6347)
Kind of assay: BSK_SAg_MCP1: BioMAP Diversity Plus: SAg Assay for Monocyte Chemoattractant Protein-1 (MCP1) Biomarker Activity (AID 2283090). The settings on record: primary human HUVEC with PBMC; actives raise or lower the signal. The procedure, abridged: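 Values derive from bidirectional fitting of ELISA-measured MCP1 against DMSO controls. Readings were taken 24 h after dosing human vascular endothelial cells co-cultured with peripheral blood mononuclear cells under superantigen stimulation.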

Read-out in assay [13]: E-selectin (Homo sapiens) (UniProt P16581)
In words: BSK_SAg_Eselectin: BioMAP Diversity Plus: SAg Assay for Eselectin Biomarker Activity (AID 2283091). Particulars: primary human HUVEC with PBMC; actives raise or lower the signal. A digest of the protocol:
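Human umbilical vein endothelial cells co-cultured with peripheral blood mononuclear cells, SAg system. E-selectin is measured by ELISA 24 h after dosing and fitted bidirectionally against DMSO. Cytotoxicity is checked by SRB staining of parallel cultures.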

Read-out in assay [14]: Monokine induced gamma interferon (MIG), CXCL9 (gene 4283)
In words: BSK_SAg_MIG: BioMAP Diversity Plus: SAg Assay for Monokine induced gamma interferon (MIG) Biomarker Activity (AID 2283092). Particulars: primary human HUVEC with PBMC; actives raise or lower the signal. The procedure, abridged:
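Values reflect bidirectional fitting of ELISA-measured MIG against DMSO vehicle, taken 24 h after dosing of a co-culture of human umbilical vein endothelial cells and peripheral blood mononuclear cells.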

The nature of assay [15]: BSK_SAg_PBMCCytotoxicity: PBMC Cytotoxicity Assessment in the BioMAP Diversity Plus: SAg Assay (AID 2283093).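 Also: PBMC viability measured as Alamar Blue reduction fluorescence at 546/580 nm; fitted both ways against DMSO so a hit may be loss or gain of signal.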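 As to AC50: PBMC superantigen activated with SEB plus TSST-1 one hour after compound addition.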 The settings on record: primary human HUVEC with PBMC. The procedure, abridged:
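Alamar Blue reduction (6 h, 546/580 nm) reports PBMC cytotoxicity after 90 h superantigen activation (SEB, TSST-1; 20 ng/mL final each) with 1 h compound pre-treatment. Gain or loss of signal fitted versus DMSO.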

Read-out in assay [16]: Interleukin-8 (IL8), CXCL8 (gene 3576)
Kind of assay: BSK_SAg_IL8: BioMAP Diversity Plus: SAg Assay for Interleukin-8 (IL8) Biomarker Activity (AID 2283094). Particulars: primary human HUVEC with PBMC; actives raise or lower the signal. The procedure, abridged: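 HUVEC/PBMC co-culture, 24 h post-dose; IL-8 by ELISA. Gain or loss of signal fitted bidirectionally vs DMSO baseline.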

Read-out in assay [17]: Tissue Factor, F3 (gene 2152)
In words: BSK_LPS_TissueFactor: BioMAP Diversity Plus: LPS Assay for Tissue Factor Biomarker Activity (AID 2283084). The settings on record: primary human HUVEC with PBMC; actives raise or lower the signal. The procedure, abridged: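 Human umbilical vein endothelial cells co-cultured with PBMC were dosed with compound. Cell-surface CD142 was measured by ELISA 24 h later. Activity was fitted bidirectionally against DMSO, with SRB total-protein staining in parallel cultures for cytotoxicity.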

Chain of E-selectin (Homo sapiens) (P16581 whole entry, looked up): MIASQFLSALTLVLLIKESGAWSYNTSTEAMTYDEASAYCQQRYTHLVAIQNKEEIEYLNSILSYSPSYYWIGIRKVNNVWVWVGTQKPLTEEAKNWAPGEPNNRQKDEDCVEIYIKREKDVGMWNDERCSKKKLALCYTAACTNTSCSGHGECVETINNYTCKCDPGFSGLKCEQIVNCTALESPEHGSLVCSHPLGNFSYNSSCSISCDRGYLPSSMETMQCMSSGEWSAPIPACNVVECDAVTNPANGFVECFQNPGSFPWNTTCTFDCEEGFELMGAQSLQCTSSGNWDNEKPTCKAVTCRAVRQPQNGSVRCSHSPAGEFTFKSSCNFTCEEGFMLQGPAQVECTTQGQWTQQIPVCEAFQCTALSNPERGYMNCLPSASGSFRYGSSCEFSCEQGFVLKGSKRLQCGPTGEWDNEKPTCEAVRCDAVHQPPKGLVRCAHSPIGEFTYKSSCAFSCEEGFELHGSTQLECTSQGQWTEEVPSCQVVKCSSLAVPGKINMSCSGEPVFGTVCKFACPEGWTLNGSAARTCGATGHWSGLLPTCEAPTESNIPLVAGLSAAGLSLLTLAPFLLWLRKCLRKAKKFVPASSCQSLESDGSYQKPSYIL
Chain of Tumor necrosis factor (Homo sapiens) (P01375 whole entry, looked up): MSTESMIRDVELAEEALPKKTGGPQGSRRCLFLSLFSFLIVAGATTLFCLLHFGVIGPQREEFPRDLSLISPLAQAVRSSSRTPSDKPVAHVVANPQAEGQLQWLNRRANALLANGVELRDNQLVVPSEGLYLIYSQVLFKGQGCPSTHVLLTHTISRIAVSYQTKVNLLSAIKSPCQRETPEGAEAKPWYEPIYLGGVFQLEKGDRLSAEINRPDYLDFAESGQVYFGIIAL

In general, AC50 refers to the midpoint of the concentration-response curve, whichever way the signal moves. Take `O=C(N[C@@H](c1ccccc1)[C@@H]1CCCCN1)c1cccc(C(F)(F)F)c1Cl`: the AC50 in [1] is 32.5 µM (active); with CD40, CD40 (gene 958) [2], 20 µM (active); in [3] it was 5.55 µM (active); in assay [4], 23.4 µM (active); in assay [5] it was 20 µM (active); in assay [6] it was 22.7 µM (active). The AC50 in [7] was 4.91 µM (active); in [10], 20 µM (active); in the assay with CD38, CD38 (gene 952), 20 µM (active); with CD40, CD40 (gene 958) [11], 20 µM (active); with CD69, CD69 (gene 969) it was 20 µM (active); in [12], 23.4 µM (active). Moreover, the AC50 was 12.3 µM (active) in assay [13], 20 µM (active) in assay [15] and 14.3 µM (active) in [16]. Further, the result in assay [8], in assay [9] and in [14] was inactive.
With `S=c1[nH]c2ccccc2s1`, the outcome in assay [1] was “inactive”; with CD40, CD40 (gene 958) [2], “inactive”; in assay [3] it was “inactive”; in assay [4] it was “inactive”; in [5], “inactive”; in [6], “inactive”. Besides, the outcome is “inactive” in [8]; “inactive” in assay [9]; “inactive” in assay [10]; “inactive” in the assay with CD38, CD38 (gene 952); “inactive” in the assay with CD69, CD69 (gene 969); “inactive” in [12]. In addition, the result in [13], in assay [14], in [15] and in assay [16] was inactive. Also, the AC50 in [7] was 12.9 µM (active); in assay [17], 2.23 µM (active).
Take `C/C=C/c1ccc(OC)cc1`: the outcome in [1] was “inactive”; with CD40, CD40 (gene 958) [2], “inactive”; in assay [3] it was “inactive”; in assay [4], “inactive”; in assay [5], “inactive”; in assay [7] it was “inactive”. For the same compound, the outcome in assay [8] was “inactive”; in [9] it was “inactive”; in assay [10], “inactive”; with CD38, CD38 (gene 952), “inactive”; with CD40, CD40 (gene 958) [11] it was “inactive”; with CD69, CD69 (gene 969) it was “inactive”. For the same compound, the outcome in assay [12], in assay [13], in assay [14], in [15] and in [16] was inactive. Besides, the AC50 in [6] was 13.8 µM (active).
Turning to `NCCOCCOCCN`, the outcome in assay [1] was “inactive”; in the assay with CD40, CD40 (gene 958) [2], “inactive”; in assay [3], “inactive”; in assay [4] it was “inactive”; in [5], “inactive”; in [6], “inactive”. Moreover, the outcome was “inactive” in [7]; “inactive” in assay [8]; “inactive” in assay [9]; “inactive” in assay [10]; “inactive” with CD38, CD38 (gene 952); “inactive” in the assay with CD40, CD40 (gene 958) [11]. Moreover, the outcome with CD69, CD69 (gene 969) is “inactive”; in [12] it was “inactive”; in assay [13] it was “inactive”; in assay [14], “inactive”; in [15], “inactive”; in assay [16] it was “inactive”.
